The campaign covered roughly 2,100 compounds. About 480 (23%) were called active. Another 5% or so got no clear call; they are omitted.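 The calls were made as follows: active = fitted curve reaches 40% activation at or below the top valid concentration, in every replicate test; inconclusive = replicate tests disagree on the call; inactive = the rest, including activity in the opposite direction.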 A selection follows. Entries with a potency or affinity are not part of this list.
assay: activators raising PGC1a acetylation in cells, dose response, cell-based, cherry-picked samples, set 6 (AID 720513); conditions: U2OS PGC1a acetylation AlphaLISA, overnight, 0 = neutral, -100 = inhibitor control; series mostly up to 19.5 µM; activation (acetylation increase): at the top concentration;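 also: cells made to overexpress flag tagged PGC1a plus GCN5 acetyltransferase by viral infection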

Activation (acetylation increase), inactive:
Cc1noc(C)c1NC(=O)N(C)C[C@@H]1OCCCC[C@@H](C)Oc2ccc(N(C)C)cc2C(=O)N([C@@H](C)CO)C[C@H]1C -4.29%
CCCOc1ccc(/C=C/C(=O)O)cc1OC 5.41%
COc1ccc(C(=C(CC(=O)O)C(=O)OC(C)(C)C)c2cc(OC)c(OC)c(OC)c2)cc1OC -5.87%
CN(C)C(=O)C[C@H]1CC[C@H](NC(=O)C2CCC2)[C@@H](CO)O1 15.4%
COc1ccc2cc3c(N)nn(C(=O)c4ccccc4Cl)c3nc2c1 -23.1%
COc1ccc(NCc2nnc(SCC(=O)Nc3cc(C)cc(C)c3)o2)cc1 21.1%
CCc1c(C)nc(SCC(=O)Nc2ccc3c(c2)OCCO3)[nH]c1=O -2.04%
CCN1C(=O)c2cccc3c(S(=O)(=O)Nc4ccccn4)ccc1c23 17.1%
Cc1ccc(O)c(NC(=O)c2ccc3c(c2)C(=O)N(CC(C)C)C3=O)c1 4.64%
CCN1CCN(C(=O)c2c(-c3c(F)cccc3Cl)noc2C)CC1 -1.69%
C[C@H](CO)N1C[C@H](C)[C@H](CN(C)C(=O)NC2CCCCC2)Oc2cc(C#Cc3ccc(F)cc3)ccc2S1(=O)=O -65.8%
Nc1ccccc1-c1ccn[nH]1 0.587%
CC1=NN(C(=O)c2ccc(C)cc2)C(O)(C(F)(F)OC(F)(F)F)C1 (stereo not given) 11.7%
O=C(c1ccco1)N1N=C(c2ccc(Cl)cc2)CC1(O)C(F)(F)F (stereo not given) -31.7%
COc1ccc(C(C)(O)c2nc(-c3cccc(O)c3)cs2)cc1 (stereo not given) -1.9%
COc1ccc(-c2ccc(CCC(=O)O)n2NC(=O)c2ccc(C(C)(C)C)cc2)cc1 -0.816%
O=C(Nc1ccc(F)cc1)N[C@H]1C=C[C@H](CC(=O)N2CCCCC2)O[C@H]1CO 26.6%
COc1cccc(-c2cc(C(=O)NCCCn3ccnc3)no2)c1 33.2%
CCSc1ccccc1C(=O)NCCCn1ccnc1 5.32%
Cc1ccccc1-c1nc(C(=O)NCC2CCCO2)cc2c1[nH]c1ccccc12 (stereo not given) -55.2%
C[C@@H]1CN([C@@H](C)CO)S(=O)(=O)c2ccc(-c3ccc(F)cc3)cc2O[C@H]1CN(C)C(=O)C1CCCCC1 -61.4%
C#CCN(C[C@@H]1[C@@H](OC(=O)NC2CCCC2)[C@@H](OC(=O)NC2CCCC2)Cn2c(=O)ccc(=O)n21)S(=O)(=O)c1ccc(C)cc1 -92%
O=C1N(Cc2ccccc2)Cc2ccccc2[C@@H]2OC(c3ccc(OCCCO)cc3)=N[C@]12Cc1ccccc1 1.25%
CCCC#Cc1ccc2c(c1)O[C@@H](CN(C)C(=O)C1CC1)[C@@H](C)CN([C@@H](C)CO)S2(=O)=O 3.55%
COC(c1ccccc1)c1nnc(CCC(=O)N(C)C(C2CC2)C2CC2)o1 (stereo not given) -12.5%
COCC(=O)NCc1nc2ccccc2n1Cc1ccccc1F -16.1% [at 10 µM]
COCCNC(=O)C(c1ccc(F)cc1)N(Cc1ccco1)C(=O)CCC(=O)Nc1nccs1 (stereo not given) 6.62%
CCCCn1nc(NC(=O)c2cccs2)c2cc3ccccc3nc21 54.1%
COc1ccc2cc3cc(C(=O)NCc4cccs4)oc3nc2c1 -4.04%
CN(C)c1ccc(C(=O)NC2(N3CCC3=O)CCCC2)cc1 29%
CCOC(=O)N1CCN(C(=O)c2cc(Cl)c(Cl)cc2C(=O)O)CC1 -24.4%
Clc1ccc(CSc2nnc(-c3cccnc3)n2Cc2ccco2)c(Cl)c1 38.7%
CCOC(=O)C1=C(C)N=c2s/c(=C\c3cccc(OCC(=O)O)c3)c(=O)n2C1c1ccccc1OC (stereo not given) 22.3%
C[C@@H]1CN([C@H](C)CO)C(=O)c2cc(NS(=O)(=O)c3ccc(F)cc3)ccc2O[C@H]1CN(C)Cc1ccc(C(F)(F)F)cc1 13.5%
Cc1noc(C)c1S(=O)(=O)Nc1cccc2c1O[C@@H](CN(C)Cc1ccncc1)[C@@H](C)CN([C@@H](C)CO)C2=O -8.63%
C[C@@H]1CN([C@H](C)CO)C(=O)c2cc(NC(=O)Cc3ccccc3)ccc2O[C@@H]1CN(C)Cc1ccncc1 -2.98%
C[C@H](CO)N1C[C@H](C)[C@@H](CN(C)Cc2ccc(C(F)(F)F)cc2)Oc2ccc(NS(=O)(=O)c3ccc(F)cc3)cc2C1=O 8.36% [at 21 µM]
Cc1noc(C)c1NC(=O)Nc1cccc2c1O[C@H](CN(C)Cc1ccc(Oc3ccccc3)cc1)[C@H](C)CN([C@@H](C)CO)C2=O -33.3%
C[C@H]1CN([C@@H](C)CO)C(=O)c2cccc(NC(=O)C3CCCCC3)c2O[C@H]1CN(C)Cc1ccc(C(=O)Nc2ccccc2N)cc1 264% [at 10 µM]
COc1ccc(CN(C)C[C@H]2Oc3c(NC(=O)CCCCCC(=O)Nc4ccccc4N)cccc3C(=O)N([C@H](C)CO)C[C@@H]2C)cc1 9.2% [at 21 µM]
C[C@H](CO)N1C[C@H](C)[C@H](CN(C)Cc2ccc(C(=O)Nc3ccccc3N)cc2)Oc2c(NC(=O)c3cnccn3)cccc2C1=O -22.5%
C[C@@H]1CN([C@@H](C)CO)C(=O)CCCn2cc(nn2)CO[C@H]1CN(C)Cc1ccc2c(c1)OCO2 9.96% [at 21 µM]
O=C(C[C@@H]1C=C[C@@H](NC(=O)CN2CCOCC2)[C@H](CO)O1)NC1CCCCC1 5.29%
CSc1nc(SC)c2c3c(oc2n1)COC(C)(C)C3 18.7%
COCC#Cc1ccc2c(c1)O[C@H](CN(C)C(=O)CN(C)C)[C@@H](C)CN([C@@H](C)CO)S2(=O)=O 1.49%
CCC(=O)N1CCc2cc(OC)c(OC)cc2C1COc1ccc(C(=O)OC)cc1 (stereo not given) 28.5%
CCC(=O)N(C)C[C@@H]1Oc2ncc(C#CCc3ccccc3)cc2C(=O)N([C@H](C)CO)C[C@@H]1C -52.8%
C[C@@H]1CN([C@H](C)CO)C(=O)c2cccc(NC(=O)c3nc4ccccc4s3)c2O[C@@H]1CN(C)CC1CCCCC1 -33.2%
C[C@H]1CN([C@@H](C)CO)C(=O)c2cccc(NC(=O)c3nc4ccccc4s3)c2O[C@H]1CN(C)Cc1ccc(C(=O)Nc2ccccc2N)cc1 60.2%
CN(c1ccccc1)S(=O)(=O)c1ccc(Cl)nc1 -0.798%
O=C(/C=C/c1ccccc1)CC(O)(c1ccccc1)C(F)(F)F (stereo not given) 27.6% [at 10 µM]
CCN(CC)S(=O)(=O)c1ccc(C(=O)N(c2ccccc2)C2C=CS(=O)(=O)C2)cc1 (stereo not given) -8.54%
CNC[C@@H](CC1CCCCC1)NC[C@H](CC(C)C)NCCc1cccc(C(F)(F)F)c1 -101%
Cc1cc(NS(=O)(=O)c2ccc(NC(=O)COc3c(C)cc(Br)cc3C)cc2)no1 19.4%
CCN(CC(=O)NCc1ccc(Cl)cc1)C(=O)CSCC(=O)Nc1ccc(C)cc1 -34%
Cc1nnc2sc(-c3ccc(NC(=O)c4ccc(-c5ccc(Cl)cc5Cl)o4)cc3)nn12 -15.2%
CCC(=O)NCc1c(C)c(C)n(Cc2ccccc2)c1-n1cccc1 14.2%
COc1ccc(S(=O)(=O)N2CCCCN3[C@@H](CO)[C@@H](c4ccc(C5=CCCCC5)cc4)[C@@H]3C2)cc1 16.8%
Cc1ccc(S(=O)(=O)OCCC2=CC(=O)CCN2Cc2ccccc2)cc1 -13.4%
Cc1ccc(S(=O)(=O)N2CCCCC2C(=O)O)cc1 (stereo not given) -66.4%
CN(C)CC(=O)N[C@H]1CC[C@H](CCNC(=O)Nc2ccc(Cl)cc2)O[C@H]1CO 0.988%
CCCc1nnc(NC(=O)CN2CCOCC2)s1 -3.15%
CCOC(=O)N1CCN(C(=O)c2cc(S(=O)(=O)N3CCCC3)cn2C)CC1 14.9%
CNC[C@@H]1Oc2cc(C#CCC3CCCC3)ccc2S(=O)(=O)N([C@H](C)CO)C[C@H]1C -9.01%
COc1ccc(-c2noc(CCC(=O)N3CCN(c4cccc(C)c4C)CC3)n2)cc1 16.8%
COc1ccc(COc2cc(-c3cccc(OC)c3)nc3ccc(NC(=O)c4cccnc4)cc23)cc1 12%
O=C(N/N=C/C=C\c1ccccc1[N+](=O)[O-])c1cccnc1 11%
CC(=O)N1N=C(c2ccco2)CC1c1ccco1 (stereo not given) -18.8%
CCC1SC2=NC(C)=C(C(=O)OC)C(c3cccs3)N2C1=O (stereo not given) 9.25%
COc1ccc(S(=O)(=O)N[C@@H]2CC[C@H](CCNC(=O)c3ccccc3F)O[C@H]2CO)cc1 16.6%
O=c1c(Cl)c(Cl)cnn1Cc1nnc(-c2ccc(Cl)cc2)o1 -89.1%
CCC(=O)N(C)C[C@@H]1Oc2cc(C#Cc3cccnc3)ccc2S(=O)(=O)N([C@H](C)CO)C[C@H]1C -30.7%
C=CCc1ccc(OCCCCNC(C)CC)c(OC)c1 (stereo not given) 1.82%
O=C1CN(C(=O)Cn2ncc(Cl)c(Cl)c2=O)c2ccccc2N1 -101%
CSCC(O)Cn1[nH]c(=O)c2cc(Cl)c(Cl)cc2c1=O (stereo not given) -20.6%
Cc1cc(S(=O)(=O)NC(C)C)ccc1OCC(=O)Nc1ccc2c(c1)OCCO2 6.52%
O=C(/C=C/c1ccccc1)CC(O)(c1ccccc1)C(F)(F)C(F)F (stereo not given) -99.5%
Cc1ccc(C2CC2c2n[nH]c(=S)n2-c2ccc(Cl)cc2)cc1 (stereo not given) 4.31%
CCCNC(=O)c1nnsc1S(=O)c1ccc(Cl)cc1 (stereo not given) -98.5%
O=C(Nc1ccccc1)c1nnsc1S(=O)c1ccc(Cl)cc1 (stereo not given) -86.1%
Cc1ccc(-n2nc3ccc(N)cc3n2)cc1 31%
CCC(=O)N(C)C[C@@H]1Oc2ncc(-c3ccc(C(=O)N(C)C)cc3)cc2C(=O)N([C@H](C)CO)C[C@@H]1C -3.52%
COc1ccc(OCC(=O)NNC(=O)c2c(-c3ccccc3Cl)noc2C)cc1 -14.9%
CSc1n[nH]c(NC(=O)c2c(-c3c(Cl)cccc3Cl)noc2C)n1 -24%
O=C(O)COc1ccc(/C=C2/SC(=S)N(Cc3ccccc3)C2=O)cc1 14.2%
CNC[C@@H](Cc1ccccc1)NC[C@@H](CC1CCCCC1)NCCCc1ccccc1 -100%
CCOC(=O)C1CCN(Cc2ccc(O)c3ncccc23)CC1 0.639%
Cc1cccc(NS(=O)(=O)c2cccc(C(=O)NCC(c3ccco3)N3CCCCC3)c2)c1 (stereo not given) -13%
COc1ccc(C(=O)C(CN2CCCC2)c2ccccc2)cc1 (stereo not given) -87%
CC(C)c1ccc(S(=O)(=O)N(C)C2(C)CCS(=O)(=O)C2)cc1 (stereo not given) 35.8% [at 10 µM]

Reference: PubChem BioAssay AID720513 (Broad Institute, 2013)
